Compounds with a hit are over-represented: about 3.9% of the library has one in this group of screens.
GALK inh = qHTS Assay for Inhibitors of Human Galactokinase (GALK) | P51570 | Purified GALK, Kinase-Glo residual ATP luminescence | Potency, µM (titrated, usually from 57.5 µM), inactives show top-dose activity change, negative = inhibition, usual class: inhibitors | 0.007% of 270,000 active | AID 1868, 2009; note: potency is the fitted concentration of half-maximal effect; % is set by controls: 0 for no effect and ±100 for the full control effect
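Human GALK (5 nM) with 35 uM ATP and 100 uM galactose in 20 mM HEPES pH 8.0, 5 mM MgCl2, 60 mM NaCl, 1 mM DTT, 0.01% BSA. After 1 h at room temperature, leftover ATP was read by Kinase-Glo Plus luminescence.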
D1 ag = Allosteric Agonists of the Human D1 Dopamine Receptor: qHTS. HEK293 T-REx D1 cells, calcium flux, agonist mode. activation, % at 2 µM. 1% of 360,000 active; in the data active = activation above about 30%; note: 0% is about no effect
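Inducible HEK293 T-REx D1 cells, force-coupled to calcium signalling, were plated at 4000 cells/well with tetracycline and held overnight at 30 C. After no-wash calcium dye loading, compound-evoked calcium rise over 180 s flagged agonists.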
D1 potentiator = Potentiators of Human D1 Dopamine Receptor: qHTS. D(1A) dopamine receptor (Homo sapiens), P21728. HEK293 TREx D1 cells, calcium flux, dopamine EC20 potentiation. potentiation, % at 10 µM. 0.036% of 360,000 active; in the data active = potentiation above about 30%; note: 0% is about no effect
USP2a block = qHTS Assay for Inhibitors of Ubiquitin-specific Protease USP2a Using CHOP2 as the Reporter. Ubiquitin carboxyl-terminal hydrolase 2 (Homo sapiens), O75604. USP2 core, Ub-CHOP2 coupled fluorogenic reporter, 485/531. Potency, µM (doses to about 38.3 µM), for the others: top-dose activity change, negative = inhibition, most hits filed as inhibitors. 0.01% of 330,000 active. AID 463254, 2010;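 note: potency is the fitted concentration of half-maximal effect; plate controls were DMSO wells for no effect and full inhibition by NEM control for full effect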
Target sequence (O75604 whole entry, looked up): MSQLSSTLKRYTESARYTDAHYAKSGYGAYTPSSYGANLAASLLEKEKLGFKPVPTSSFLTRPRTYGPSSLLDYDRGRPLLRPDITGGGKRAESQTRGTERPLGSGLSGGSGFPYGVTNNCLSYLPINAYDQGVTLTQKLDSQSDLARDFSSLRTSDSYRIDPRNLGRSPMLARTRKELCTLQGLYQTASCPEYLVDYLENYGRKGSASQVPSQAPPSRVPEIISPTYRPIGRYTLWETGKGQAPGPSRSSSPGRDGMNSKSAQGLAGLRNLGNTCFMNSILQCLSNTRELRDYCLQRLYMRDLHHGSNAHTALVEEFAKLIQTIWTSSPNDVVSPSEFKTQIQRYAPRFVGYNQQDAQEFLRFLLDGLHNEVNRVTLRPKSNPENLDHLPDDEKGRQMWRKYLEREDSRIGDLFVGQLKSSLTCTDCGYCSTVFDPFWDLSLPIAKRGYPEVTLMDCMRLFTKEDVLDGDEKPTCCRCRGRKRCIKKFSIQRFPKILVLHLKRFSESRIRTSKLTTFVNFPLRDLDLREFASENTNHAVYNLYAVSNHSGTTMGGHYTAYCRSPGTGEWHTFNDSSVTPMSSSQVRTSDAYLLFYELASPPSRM
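Deubiquitinase activity read as fluorescence (485/531 nm) after Ub-CHOP2 cleavage activates the enterokinase reporter on its substrate; USP2 core 10nM, Ub-CHOP2 and substrate 25nM each, 30min compound preincubation then 60min RT; data normalized to NEM, curves fitted.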
D1 antag = Antagonist of Human D 1 Dopamine Receptor: qHTS | activity change, negative = inhibition, % at 10 µM | 3.2% of 360,000 active | AID 504652, 2011 | D(1A) dopamine receptor (Homo sapiens), P21728 | HEK293 TREx D1 cells, calcium flux, dopamine EC80; hits give low values; in the data active = activity change below about -30%; note: % is set by controls: 0 for no effect and ±100 for the full control effect
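Antagonism measured as reduced calcium response to an EC80 dopamine addition following 180 s compound pre-read; cells were inducible HEK293 Trex D1 plated overnight at 30 C, read kinetically at 1 cycle/sec.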
Eya2 phos inh = qHTS Assay for Inhibitors of the Phosphatase Activity of Eya2. Potency, µM (titrated, usually from 76.9 µM), for the others: at the highest dose activity, negative = inhibition, actives largely listed as inhibitors. Protein phosphatase EYA2 (Homo sapiens), O00167. recombinant Eya2, OMFP fluorescence dephosphorylation (OMFP is methylfluorescein phosphate). AID 488837, 2010. 0.006% of 330,000 active; note: potency is the fitted concentration of half-maximal effect; % is set by controls: 0 for no effect and ±100 for the full control effect
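Eya2 protein (added as 0.2 uM solution) was preincubated with compound for 10 min at ambient temperature in 50 mM HEPES pH 7.5, 50 mM NaCl, 5 uM MgCl2, 0.05% BSA, 1 mM DTT. OMFP (added at 50 uM) then reacted 10 min; fluorescence read at 485/525 nm.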
Numbers without * were called inactive; ? = inconclusive; · = not tested or not shown; ! = a repeat was not active. Unless noted, calls come from the whole dose curve; as a rule, active = well fitted inhibition curve with a large enough effect; inconclusive = small, poorly fitted or top-dose-only effect, or effect the other way; inactive = flat fitted curve, though single readings scatter.

SMILES	GALK inh	D1 ag	D1 potentiator	USP2a block	D1 antag	Eya2 phos inh
CCCCCOc1ccc(CSC(=N)N)cc1[N+](=O)[O-]	-0.7%	55.9*	-0.8	-0.4%	35.0	4.7%
CCCCCn1c(NCc2ccccc2OC)nc2ccccc21	·	7.1	-3.6	·	-6.0	·
NCCc1cnc[nH]1	0.0%	53.4*!	-3.5	3.2%	-11.6	-10.1%
O=C(CNC(=O)c1ccccc1Cl)OC(C(=O)Nc1cc(C(F)(F)F)ccc1Cl)c1ccccc1 (stereo not drawn)	·	5.2	-2.5	·	-4.9	·
COc1ncnc(OC)c1S(=O)(=O)Nc1ccc(C(F)(F)F)cc1	4.7%	-0.3	-6.8	2.0%	-31.2*	-6.8%
CC1CCN(S(=O)(=O)c2cccc(C(=O)N3CCN(c4ccc(F)cc4)CC3)c2)CC1	-8.5%	4.1	-2.7	2.8%	-39.0*	-2.4%
O=c1n(Cc2cccc(F)c2)c2ccccc2c2nc(-c3ccccc3)nn12	·	-0.4	0.0	·	-53.2*	·
CN(Cc1nc2ccccc2c(=O)[nH]1)C(=O)c1cccc(S(=O)(=O)N2CCCCCC2)c1	·	-0.5	-4.2	-0.3%	3.8	?
CN(C)c1ccc(/C=C2\SC(=S)N(Nc3ncc(C(F)(F)F)cc3Cl)C2=O)cc1	-0.2%	168.1*	-12.9	9.7%	-62.9*	?
COc1cc(/C=C(\C#N)c2nc3c(s2)CCCC3)ccc1O	-0.3%	59.7*	6.3	8.3%	4.9	4.5%
CCN(CC)C(=O)Cn1cc(C(=O)C(=O)NCCc2ccc(S(N)(=O)=O)cc2)c2ccccc21	-0.3%	1.5	-12.8	0.9%	-74.4*	9.8%
O=C(c1ccc(CSc2nc3ccncc3n2Cc2cccc(F)c2)cc1)N1CCCCCC1	·	-0.3	-2.6	·	-1.4	·
C#CCSc1nnc(CSc2nc3ccccc3s2)n1-c1ccccc1	0.1%	8.1	-5.5	-3.7%	-30.0*	12.5%
CCN(CC)C(=O)c1ccc(-c2nnc(Nc3ccc(C(=O)N(C)C)cc3)c3ccccc23)cc1	-2.2%	-0.2	-11.7	0.4%	-92.0*	-11.0%
COC(=O)c1ccccc1NC(=O)c1ccc2c(c1)CCN2S(=O)(=O)c1ccc(C)cc1	·	-1.2	-0.8	·	6.4	·
COCCNC(=O)Cn1cnc2c(cnn2-c2ccc(OC)cc2)c1=O	-1.8%	2.0	-3.5	7.6%	-0.1	4.5%
CC(=O)N1N=C(c2ccc(C)cc2)OC1c1ccc(Br)cc1 (stereo not drawn)	0.3%	4.1	4.1	3.8%	-30.4*	0.9%
COc1ccc(-c2nc3cc(NC(=O)COc4ccccc4C)ccc3o2)cc1	·	9.5	3.8	·	-54.1*	·
O=C(NCc1ccc2c(c1)OCO2)C(=O)NCC1OCCN1S(=O)(=O)c1ccc(Cl)cc1 (stereo not drawn)	0.4%	3.2	-3.2	-1.5%	-30.8*	5.5%
COc1cc(OC)c(C2C(C(=O)O)c3ccccc3C(=O)N2C)cc1OC (stereo not drawn)	·	1.1	-3.8	-1.2%	27.7	-3.0%
Cn1c(N)c(C(=O)COC(=O)/C=C/c2cccc(F)c2)c(=O)n(C)c1=O	·	5.2	-9.9	-1.3%	3.4	-13.2%
Cc1ccc(OC(=O)c2cc(-c3ccc4c(c3)OCCO4)on2)cc1C	·	5.1	-1.3	·	-7.2	·

Screening results from PubChem BioAssay.
